# Assay results as given in ChEMBL document CHEMBL3988442, “University of Dundee, Small-Polar-MMV Screening Library” (2021).
# Species on record: Homo sapiens
# Experiment: To identify inhibition of the IFN signalling (Jak-Stat) pathway via expression of an eGFP reporter gene under the control of an IFN-stimulated response element (ISRE) containing MxA promoter.
# Format: functional
# Design: scale not given: direction of the effect not stated beside the values
# Settings: 30 µM
row,SMILES,Percent Effect [%]
1,CCc1noc(C(C)N2CCN(Cc3nc(C)c(C)o3)CC2)n1 (stereo not given),20.8
2,CCn1cnnc1C1CCN(C(=O)c2cnc3ccccc3n2)CC1,-15.4
3,CN(CC(=O)NCc1ccccn1)CC1CCCN1c1cccnn1 (stereo not given),3.47
4,CC(C)(NCC(=O)NCCC#N)c1ccc2c(c1)OCCO2,3.81
5,Cc1ccc(NC2CCN(C(=O)c3cccc(F)c3F)CC2)nn1,10.2
6,Clc1ccccc1C1(c2ccnc(-c3ncccn3)n2)CCNCC1,-17.8
7,O=C1CC(c2ccncc2)c2c(c(C(=O)O)cn2-c2ccc(F)cc2)N1 (stereo not given),4.82
8,O=C(NCCC(=O)N1CCCc2ccccc21)c1c(O)cc(F)cc1F,22.7
9,CNC(=O)N1C[C@H]2CC[C@@]3(N=C(c4ccccc4)NC3=O)[C@H]2C1,12.9
10,Cc1cc(CN(C)C2CCCN(Cc3noc(C4CC4)n3)C2)no1 (stereo not given),15.9
11,C=C1c2ccccc2C(=O)N1CCC(=O)N1CCNC(=O)C1,-7.94
12,CCOC(=O)CCNC(=O)N1CCN(c2nc3ccccc3n2C)CC1,-4.19
13,CNc1cc(N2CCCC2CNCc2c[nH]nc2C(C)(C)C)ncn1 (stereo not given),-0.674
14,COCC1c2c(cnn2CC2CC2)CCN1Cc1nccs1 (stereo not given),-5.9
15,CCc1nnc2n1CCN(C(=O)c1csc(-c3cnn(C)c3)n1)C2,0.753
16,Cn1ncc2c1CCCC2NCc1cc(Br)cs1 (stereo not given),5.32
17,CCC(C)c1noc(C2CCN(C(=O)c3cccs3)CC2)n1 (stereo not given),23.9
18,CCn1cnnc1CNC(=O)NC(C)C(C)C (stereo not given),22.8
19,O=C(CC1CCCC1)N1CCCC(c2n[nH]c3nccnc23)C1 (stereo not given),13.3
20,Fc1ccc2[nH]c(C3CCCN3CCc3ccccn3)nc2c1 (stereo not given),-28.3

# Target: T1, Tyrosyl-tRNA synthetase, putative (Trypanosoma cruzi (strain CL Brener)) (UniProt Q4DSP6)
# T1 sequence (whole entry): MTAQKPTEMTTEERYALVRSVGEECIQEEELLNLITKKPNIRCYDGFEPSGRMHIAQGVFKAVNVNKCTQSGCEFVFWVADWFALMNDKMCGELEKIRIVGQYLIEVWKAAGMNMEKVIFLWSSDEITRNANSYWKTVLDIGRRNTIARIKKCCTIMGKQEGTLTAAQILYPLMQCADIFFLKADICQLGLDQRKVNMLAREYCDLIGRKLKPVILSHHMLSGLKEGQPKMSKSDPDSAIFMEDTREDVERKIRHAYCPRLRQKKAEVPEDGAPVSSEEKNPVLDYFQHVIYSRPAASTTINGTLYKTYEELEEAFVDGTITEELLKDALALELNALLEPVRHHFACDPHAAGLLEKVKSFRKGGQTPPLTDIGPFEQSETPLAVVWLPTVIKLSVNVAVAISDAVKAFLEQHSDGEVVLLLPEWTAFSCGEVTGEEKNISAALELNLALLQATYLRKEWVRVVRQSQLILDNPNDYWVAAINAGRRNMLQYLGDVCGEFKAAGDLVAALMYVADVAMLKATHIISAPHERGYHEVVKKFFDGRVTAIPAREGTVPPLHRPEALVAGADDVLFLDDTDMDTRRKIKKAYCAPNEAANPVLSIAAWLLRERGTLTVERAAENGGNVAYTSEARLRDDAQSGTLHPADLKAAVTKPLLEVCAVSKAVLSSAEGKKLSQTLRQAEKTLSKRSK
# Experiment: Trypanosoma cruzi tyrosyl tRNA synthetase (TcYRS) _High Tyrosine SOP; also: in the data most compounds retested in dose-response had high values
# Format: functional
# Design: scale not given: direction of the effect not stated beside the values
# Settings: 30 µM
row,SMILES,Percent Effect [%]
1,CC(C)COC(C)C(=O)NCc1ccc(OC(C)C)nc1 (stereo not given),8.57
2,CCc1n[nH]c(C2CN(CCc3cccs3)CCO2)n1 (stereo not given),2.08
3,CC(=O)N1CCCC(c2ccc(Nc3nc(C)cc(C)n3)cn2)C1 (stereo not given),3.19
4,CN(CC1(O)CCCN(CCC2CCCCC2)C1=O)C1CCOCC1 (stereo not given),4.92
5,Cc1noc(C2CCC3(CCN(C(=O)c4c(C)noc4C)CC3)O2)n1 (stereo not given),-4.3
6,COc1ncccc1NC(=O)N1CCC(CNC(C)=O)CC1,4.92
7,CN1CCN(CCCNC(=O)c2cc(Cl)c3c(c2)OCO3)CC1,3.16
8,O=C(NS(=O)(=O)c1ccc2c(c1)OCCO2)c1ccc(Br)cc1F,-13.5
9,CCN1CCC(CNC(=O)C2(c3cccc(C)c3)CC2)C1 (stereo not given),11.5
10,CC(C)N(C)Cc1cnc2n1CCN(CCc1ccccc1)C2,6.93
11,CNc1nc2c(c(C(=O)N3CCCC3)n1)CN(Cc1nccn1C)CC2,7.29
12,Cc1ccc(-n2nnc(CC(=O)N3CCSCC3)c2C)cc1,5.38
13,Cc1nc(CN2CCCC(N(C)Cc3nnsc3Cl)C2)no1 (stereo not given),5.71
14,Cc1nc(-c2ccccc2)sc1C(=O)NCCNc1ncccn1,6.4
15,Cc1cc(=O)n(CC(=O)NCCC(C)C)c(-c2cccc(Cl)c2)n1,6.45
16,CCn1ccnc1CN(C)C1CCCN(CCc2ccccc2)C1 (stereo not given),5.38
17,CCN1CCN(c2ncc(-c3cc(C)no3)c(-c3ccoc3C)n2)CC1,2.15
18,COc1ccccc1CC(=O)N1CCC(NCc2c[nH]nc2C)CC1,7.92
19,CN(Cc1cccc(F)c1)C1CCN(CCc2ccccn2)CC1,3.96
20,CC(C)c1nc2n(n1)CC(NCc1nc(-c3cccnc3)no1)CC2 (stereo not given),3.81

row,SMILES,Percent Effect [%]
1,CCc1noc(C(C)N2CCN(Cc3nc(C)c(C)o3)CC2)n1 (stereo not given),-5.39
2,CCn1cnnc1C1CCN(C(=O)c2cnc3ccccc3n2)CC1,0
3,CN(CC(=O)NCc1ccccn1)CC1CCCN1c1cccnn1 (stereo not given),8.91
4,CC(C)(NCC(=O)NCCC#N)c1ccc2c(c1)OCCO2,4.43
5,Cc1ccc(NC2CCN(C(=O)c3cccc(F)c3F)CC2)nn1,4.17
6,Clc1ccccc1C1(c2ccnc(-c3ncccn3)n2)CCNCC1,6.45
7,O=C1CC(c2ccncc2)c2c(c(C(=O)O)cn2-c2ccc(F)cc2)N1 (stereo not given),8.47
8,O=C(NCCC(=O)N1CCCc2ccccc21)c1c(O)cc(F)cc1F,-0.952
9,CNC(=O)N1C[C@H]2CC[C@@]3(N=C(c4ccccc4)NC3=O)[C@H]2C1,2.15
10,Cc1cc(CN(C)C2CCCN(Cc3noc(C4CC4)n3)C2)no1 (stereo not given),1.48
11,C=C1c2ccccc2C(=O)N1CCC(=O)N1CCNC(=O)C1,6.37
12,CCOC(=O)CCNC(=O)N1CCN(c2nc3ccccc3n2C)CC1,2.12
13,CNc1cc(N2CCCC2CNCc2c[nH]nc2C(C)(C)C)ncn1 (stereo not given),5.94
14,COCC1c2c(cnn2CC2CC2)CCN1Cc1nccs1 (stereo not given),4.17
15,CCc1nnc2n1CCN(C(=O)c1csc(-c3cnn(C)c3)n1)C2,3.16
16,Cn1ncc2c1CCCC2NCc1cc(Br)cs1 (stereo not given),7.62
17,CCC(C)c1noc(C2CCN(C(=O)c3cccs3)CC2)n1 (stereo not given),4.3
18,CCn1cnnc1CNC(=O)NC(C)C(C)C (stereo not given),2.91
19,O=C(CC1CCCC1)N1CCCC(c2n[nH]c3nccnc23)C1 (stereo not given),3.23
20,Fc1ccc2[nH]c(C3CCCN3CCc3ccccn3)nc2c1 (stereo not given),13.5
